The values that follow come from PubChem BioAssay (NCI).

A short description of experiment [1]: NCI Yeast Anticancer Drug Screen. Data for the rad50 strain (AID 155).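 Also: 0% = growth of vehicle-only cultures of the same strain.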 As to conditions: S. cerevisiae rad50 strain growth inhibition, hits give high values; at 50.0 µM unless noted. A digest of the protocol: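 Genetically altered yeast (DNA repair pathway); compound treatment; growth inhibition vs vehicle ctrl.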
Experiment [2] is described as follows: NCI Yeast Anticancer Drug Screen. Data for the mec2-1 strain (AID 157). Conditions: S. cerevisiae mec2-1 strain, hits give high values; at 50.0 µM unless noted. The gist of the method:
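Vehicle-treated cultures served as reference for growth inhibition of compound-exposed mec2-1 yeast.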

The nature of experiment [3]: NCI Yeast Anticancer Drug Screen. Data for the sgs1 mgt1 strain (AID 161).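 Also: 0% = growth of cultures given vehicle only.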 Conditions: S. cerevisiae sgs1 mgt1 strain, hits give high values; at 50.0 µM unless noted. The gist of the method:
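Read-out: growth inhibition vs vehicle controls. Cells: mutant yeast strain deficient in DNA damage repair.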

Experiment [4] can be described thus: NCI Yeast Anticancer Drug Screen. Data for the cln2 rad14 strain (AID 165).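 Also: 0% = growth equal to vehicle treated cultures.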 As to conditions: S. cerevisiae cln2 rad14 strain, hits give high values; at 50.0 µM unless noted. A digest of the protocol:
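Each compound was tested on cln2 rad14 yeast. Inhibition of growth was calculated against vehicle-exposed controls.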

A short description of experiment [5]: NCI Yeast Anticancer Drug Screen. Data for the bub3 strain (AID 167). As to conditions: S. cerevisiae bub3 mutant strain, hits give high values; at 50.0 µM unless noted. The gist of the method:
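Yeast carrying a defined mutation is treated with each compound, and growth is compared with that of vehicle-exposed cells to give inhibition.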

A short description of experiment [6]: NCI Yeast Anticancer Drug Screen. Data for the mlh1 rad18 strain (AID 175). As to conditions: S. cerevisiae mlh1 rad18 strain growth inhibition, hits give high values; at 50.0 µM unless noted. A digest of the protocol:
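Vehicle-treated cultures served as the reference for growth inhibition in a yeast strain carrying DNA damage repair alterations exposed to each compound.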

Values joined by “and” are separate entries in the source; they are usually repeats but may differ in a detail not shown here. Equal entries are not always repeated. Compounds without any hit were thinned out: in the full panel of roughly 79,000, 15% have a hit. Values without a mark were called inactive. Active and inactive are the calls of the source. Rule as the data show it: active = growth inhibition above about 70%; inactive = the rest.

For the compound `CCCCCCc1cc2cc(-c3csc(CC#N)n3)c(=O)oc2cc1O`, the growth inhibition in experiment [1] was 13.1%; in experiment [2] it was 14.1%; in experiment [3], -29.2%; in experiment [4], -6.6%; in experiment [5], -32.8%; in experiment [6], -32%.

For `CC1CCCN2C(=O)CN(c3ccccc3)CC(=O)N12` (stereo not given), the growth inhibition in experiment [1] was 13.6%; in experiment [2] it was 2.45%; in experiment [3] it was -4.7%; in experiment [4], 14.9%; in experiment [5], 5.35%; in experiment [6], 1.95%.

Take `CCC(C)C(C#N)(CCN(CC)CC)c1ccccc1` (stereo not given): the growth inhibition is 15.2% in experiment [1]; 12.6% in experiment [2]; 28.4% in experiment [3]; 7.3% in experiment [4]; 32.9% in experiment [5]; 14.5% in experiment [6].

Take `CCc1cc(C)cc(O)c1`: the growth inhibition in experiment [1] was -42.9% and 38%; in experiment [2] it was -40% and 4.6%; in experiment [3] it was -65.2% and -1.55%; in experiment [4], 0.45% and 7.15%; in experiment [5] it was -56% and 27.4%; in experiment [6], -29.9% and 12%.

Take `N#C/C(=C\c1ccc(Cl)cc1Cl)C(=O)N/N=C/c1ccc(Cl)cc1Cl`: the growth inhibition in experiment [1] was 62.8%; in experiment [2], 37.8%; in experiment [3], 27.8%; in experiment [4], 58.2%; in experiment [5] it was 98% (active); in experiment [6], 23.6%.

`CCNC(=O)c1ccc(C(C)C)cc1`: the growth inhibition in experiment [1] was 8.4%; in experiment [2], -7.2%; in experiment [3], 14.2%; in experiment [4] it was 4.75%; in experiment [5], 2.15%; in experiment [6] it was 5.75%.

As to `CC(O)C(C(=O)O)N(CC1(O)OCC(O)C(O)C1O)N=O` (stereo not given), the growth inhibition in experiment [1] was -4.5%; in experiment [2] it was -13.9%; in experiment [3] it was 11.3%; in experiment [4] it was 1.2%; in experiment [5] it was -2.65%; in experiment [6] it was -7.45%.

Turning to `CC(=O)Nc1ccn(C2OC(CO)C(O)C2O)c(=O)n1` (stereo not given), the growth inhibition in experiment [1] is -3.6%; in experiment [2], 26.9%; in experiment [3], 0.05%; in experiment [4], 31.1%; in experiment [5], -11.6%; in experiment [6], 8.3%.

As for `CN(C)c1ccc(/C=C(\C#N)c2ccc(F)cc2)cc1`, the growth inhibition was -2.65% in experiment [1]; -1.8% in experiment [2]; 3.05% in experiment [3]; -26.6% in experiment [4]; -6.75% in experiment [5]; -17.8% in experiment [6].

Take `O=C(N(O)c1ccccc1Cl)C(O)(c1ccccc1)c1ccccc1`: the growth inhibition in experiment [1] was 28.2%; in experiment [2], 16.6%; in experiment [3], 59.1%; in experiment [4], 37%; in experiment [5], 31.4%; in experiment [6], 75.5% (active).

For the compound `Cn1c2c(c(=O)c3cc(O)ccc31)CC(O)C(C)(C)O2` (stereo not given), the growth inhibition in experiment [1] was -8.9%; in experiment [2], -10.8%; in experiment [3], -11.7%; in experiment [4], -11%; in experiment [5], 8.8%; in experiment [6], -2.7%.

As to `O=c1c2ccc(Cl)cc2nc2nc(-c3ccccc3)c3cc(Cl)ccc3n12`, the growth inhibition in experiment [1] was 57.6%; in experiment [2], 31.2%; in experiment [3], 37.4%; in experiment [4] it was 22.9%; in experiment [5], 6.3%; in experiment [6] it was 46.5%.

As for `COC(=O)NCC1OCC2OC(C)(C)OC12` (stereo not given), the growth inhibition in experiment [1] is 14.8%; in experiment [2], 3.25%; in experiment [3] it was -10.9%; in experiment [4], -62.5%; in experiment [5] it was 14.8%; in experiment [6], 9.35%.

For `CCOC(=O)c1cnc2c(cnn2CC)c1NCC(C)C`, the growth inhibition in experiment [1] is -3.15%; in experiment [2], 21.8%; in experiment [3], 18.6%; in experiment [4] it was 3.15%; in experiment [5] it was 85.9% (active); in experiment [6], 3.35%.

Consider `O=C(NC(NC(=O)c1ccccc1)c1ccccc1)c1ccccc1`, for which the growth inhibition in experiment [1] was 2.1%; in experiment [2] it was -9.2%; in experiment [3] it was 1.25%; in experiment [4] it was -55.2%; in experiment [5], 8.55%; in experiment [6], -0.9%.

With `Cc1cc(=O)n2nc(CSc3nnc(N)s3)sc2n1`, the growth inhibition in experiment [1] was -0.7%; in experiment [2], 0.5%; in experiment [3], 7.35%; in experiment [4], 5.55%; in experiment [5] it was 10.5%; in experiment [6], 4.2%.

As to `COC(=O)c1cc(Cl)ccc1OCC(=O)Nc1ccccc1`, the growth inhibition was -6.3% in experiment [1]; -2.5% in experiment [2]; 13.4% in experiment [3]; -8.2% in experiment [4]; -6.55% in experiment [5]; -29.1% in experiment [6].

Consider `Nc1nc(CCc2ccc(NC(=O)CBr)cc2)c(CCCCc2ccccc2)c(=O)[nH]1`, for which the growth inhibition was 16.4% in experiment [1]; 1.85% in experiment [2]; 25.8% in experiment [3]; 24.2% in experiment [4]; 3.75% in experiment [5]; 16.2% in experiment [6].

In the case of `NC(=S)N/N=C/c1ccc([N+](=O)[O-])s1`, the growth inhibition was 9.65% in experiment [1]; 1.1% in experiment [2]; 19.9% in experiment [3]; 25.1% in experiment [4]; 22% in experiment [5]; 32.5% in experiment [6].

Take `O=C1Oc2ccccc2C(=O)/C1=C/N1C(=O)N/C(=C\c2cccc(O)c2)C1=O`: the growth inhibition was 21.9% in experiment [1]; 19.9% in experiment [2]; 37.6% in experiment [3]; 45.5% in experiment [4]; 15.7% in experiment [5]; -7.5% in experiment [6].
